Measured values as given in PubChem BioAssay (Tox21).
Results filed as inconclusive are left out. Active and inactive are the calls of the source. Unless noted, the call rests on the fitted dose curve; in most records, active means well fitted curve in the direction sought with a large enough effect in the repeat runs; inconclusive means weak or mixed curves; inactive means no such curve, though single readings can be large; an effect the other way counts as inactive or inconclusive.

Experiments:
[1] = biological target: Progesterone receptor (Homo sapiens) (UniProt P06401); experiment: qHTS assay to identify small molecule antagonists of the progesterone receptor (PR) signaling pathway (AID 1346795; active means well fitted inhibition curve with a large enough effect in the signal ratio in the repeat runs, not every such curve was filed as active; the % refers to the signal ratio; further: potency means the concentration at half of the fitted maximal effect)
In short: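 After 6 hr plating at 37C in 2% stripped-serum medium, PR-UAS-bla HEK293T cells got compounds, then 1 nM R5020. Sixteen hours later, LiveBLAzer substrate was applied for 2 hr at room temperature and fluorescence was recorded.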

[2] = qHTS assay to identify small molecule agonists of the TGF-beta/Smad signaling pathway - cell viability counter screen (AID 1346829); further: nearly all actives have a fitted effect of over 45% in size; further: potency means the concentration at half of the fitted maximal effect
In short: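 CellTiter-Glo luminescence readout; SBE-bla HEK 293T cells, overnight plating, compound 5 hr at 37 C/5% CO2, then bla substrate 2 hr RT, then CellTiter-Glo 30 min RT.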

[3] = biological target: Thyrotropin-releasing hormone receptor (Homo sapiens) (UniProt P34981); experiment: qHTS assay to identify small molecule antagonists of the thyrotropin-releasing hormone receptor (TRHR) signaling pathway (AID 1346877; active means well fitted inhibition curve with a large enough effect in the repeat runs, not every such curve was filed as active; further: potency means the concentration at half of the fitted maximal effect)
In short: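 TRHR-expressing HEK293 cells loaded with calcium dye for 2 h at 37 C; compounds pre-incubated 5 min at room temperature before TRH challenge at 1 nM final. Intracellular calcium fluorescence read kinetically for 3 min; 15 concentrations in triplicate.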

[4] = biological target: Thyrotropin-releasing hormone receptor (Homo sapiens) (UniProt P34981); experiment: qHTS assay to identify small molecule agonists of the thyrotropin-releasing hormone receptor (TRHR) signaling pathway (AID 1346891; calls by dose curve; further: potency means the concentration at half of the fitted maximal effect; on activation: series mostly up to about 58 µM; on the % scale 0 is the no-effect control and ±100 the full control effect)
In short: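 Kinetic fluorescence (3 min, 1 s intervals) reported intracellular calcium after compound transfer onto TRHR-Hek293 cells pre-loaded with dye for 2 h at 37 °C.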

[5] = Human pregnane X receptor (PXR) small molecule agonists, qHTS cell viability counter screen (AID 1346977); further: nearly all actives have a fitted effect of over 50% in size; further: potency means the concentration at half of the fitted maximal effect
In short: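 HepG2 cells stably carrying the PXR-Luc reporter are cultured with 5% charcoal-stripped FBS and treated with compounds for 24hr. CellTiter-Fluor is added at 23hr and fluorescence is read after 1hr.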

[6] = Caspase-3/7 induction in HepG2 cells by small molecules, qHTS assay (AID 1346978); further: nearly all actives have a fitted effect of over 15% in size; further: potency means the concentration at half of the fitted maximal effect
In short: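 Wild-type HepG2 cells, 2,000/well, settled 5 hr at 37 C and 5% CO2, then compound-treated for 17 hr; caspase-3/7 activity read by luminescent Caspase-Glo 3/7 after 30 min at room temperature.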

[7] = Caspase-3/7 induction in CHO-K1 cells by small molecules, qHTS cell viability counter screen (AID 1346979); further: nearly all actives have a fitted effect of over 35% in size; further: potency means the concentration at half of the fitted maximal effect
In short: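 Seeding: 1,500 CHO-K1 cells/well. Rest: 5hr, 37C. Treatment: compounds in DMSO, 16hr. Read: CellTiter-Fluor, 1hr, fluorescence.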

[8] = Caspase-3/7 induction in CHO-K1 cells by small molecules, qHTS assay (AID 1346980); further: nearly all actives have a fitted effect of over 15% in size; further: potency means the concentration at half of the fitted maximal effect
In short: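 Wild-type CHO-K1 cells exposed to compounds for 17hr at 37 C, 5% CO2. Caspase-3/7 activity then measured by Caspase-Glo 3/7 luminescence after 30min at room temperature.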

[9] = Caspase-3/7 induction in HepG2 cells by small molecules, qHTS cell viability counter screen (AID 1346981); further: nearly all actives have a fitted effect of over 30% in size; further: potency means the concentration at half of the fitted maximal effect
In short: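 Wild-type HepG2 cells, 2,000/well, settled 5 hr at 37 C, 5% CO2 before compound addition. Viability read by CellTiter-Fluor fluorescence, reagent added after 16 hr compound exposure, then 1 hr at 37C, in the same wells as the caspase read.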

[10] = biological target: Nuclear receptor subfamily 1 group I member 2 (Rattus norvegicus) (UniProt Q9R1A7); experiment: Rat pregnane X receptor (rPXR) activation by small molecules, qHTS assay (AID 1346983); conditions: rPXR luciferase reporter cells, One-Glo luminescence, 24 h; max activation: active compounds read high; further: on the % scale 0 is the no-effect control and ±100 the full control effect; nearly all actives have a fitted effect of over 20% in size
In short: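 Cell-based rPXR activation assay: rPXR cells, 2,000 per well, rested 5hr at 37 C, then exposed to compounds in DMSO for 24 hr at 37 C. Luciferase activity read by One-Glo luminescence after 30 min at room temperature.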

[11] = biological target: Nuclear receptor subfamily 1 group I member 2 (Homo sapiens) (UniProt O75469); experiment: CYP3A4 induction through human pregnane X receptor (PXR) by small molecules, qHTS assay (AID 1346984); further: potency means the concentration at half of the fitted maximal effect; nearly all actives have a fitted effect of over 40% in size
In short: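 DPX-2 HepG2 cells carrying a PXR response element and CYP3A4-promoter luciferase construct, treated with compounds 24 hr at 37C. Then P450-Glo CYP3A4 Luciferin-IPA substrate (3uM final) for 3 hr at 37C, One-Glo added, luminescence read.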

[12] = biological target: Nuclear receptor subfamily 1 group I member 2 (Homo sapiens) (UniProt O75469); experiment: Human pregnane X receptor (PXR) activation by small molecules, qHTS assay (AID 1346985); further: on the % scale 0 is the no-effect control and ±100 the full control effect; nearly all actives have a fitted effect of over 40% in size
In short: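 DPX-2 cells (HepG2 co-transfected with a PXR response element and a CYP3A4-promoter luciferase construct) were seeded at 2,000 per well, rested 5 hr at 37C, then exposed to DMSO-dissolved compounds for 24 hr. Activation was read as luciferase luminescence.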

[13] = biological target: Cytochrome P450 2D6 (Homo sapiens) (UniProt P10635); experiment: Cytochrome P450 Family 2 Subfamily D Member 6 (CYP2D6) small molecule antagonists: luciferase reporter qHTS assay (AID 1671196); further: nearly all actives have a fitted effect of over 50% in size; further: potency means the concentration at half of the fitted maximal effect
In short: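 Cell-free P450-Glo system: CYP2D6 with proluciferin substrate was pre-incubated with compound for 10 min, then reacted with NADPH regeneration for 1 h at room temperature. Luciferin product was detected after 20 min, and data were reported as relative luminescence units.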

[14] = biological target: Cytochrome P450 2C19 (Homo sapiens) (UniProt P33261); experiment: Cytochrome P450 Family 2 Subfamily C Member 19 (CYP2C19) small molecule antagonists: luciferase reporter qHTS assay (AID 1671197); further: nearly all actives have a fitted effect of over 65% in size; further: potency means the concentration at half of the fitted maximal effect
In short: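 Enzyme-substrate mix with proluciferin substrate (P450-Glo CYP2C19 system) preincubated with compounds 10 min at room temperature; NADPH regeneration solution added, 37C for 1 h; detection reagent stops reaction, luminescence read after 20 min. Ketoconazole positive control.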

[15] = qHTS assay to identify small molecule antagonists of the progesterone receptor (PR) signaling pathway - cell viability counter screen (AID 1346798); further: nearly all actives have a fitted effect of over 50% in size; further: potency means the concentration at half of the fitted maximal effect
In short: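 Viability was determined by ATP-based luminescence (CellTiter-Glo) in PR-UAS-bla HEK293T cells cultured in 2% charcoal-stripped serum and incubated 16 hr with compounds under R5020 stimulation.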

[16] = qHTS assay to identify small molecule agonists of the progesterone receptor (PR) signaling pathway - cell viability counter screen (AID 1346799; calls by dose curve; further: nearly all actives have a fitted effect of over 45% in size; further: potency means the concentration at half of the fitted maximal effect)
In short: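 Viability was scored by ATP luminescence (CellTiter-Glo, 30 min, room temperature) in the same wells used for the reporter readout, after 16 hr compound exposure of PR-UAS-bla HEK293T cells.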

[17] = qHTS assay to identify small molecule antagonists of the TGF-beta/Smad signaling pathway - cell viability counter screen (AID 1346824); further: nearly all actives have a fitted effect of over 50% in size; further: potency means the concentration at half of the fitted maximal effect
In short: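 SBE-bla HEK 293T cells, incubated overnight, then compound plus 0.25 ng/mL TGF-beta1 (stock added) for 5 hr at 37 C. Viability was read in the same wells by CellTiter-Glo luminescence after 30 min at room temperature.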

[18] = biological target: Nuclear receptor subfamily 1 group I member 2 (Homo sapiens) (UniProt O75469); experiment: Human pregnane X receptor (PXR) small molecule agonists, qHTS assay (AID 1346982); further: nearly all actives have a fitted effect of over 35% in size; further: potency means the concentration at half of the fitted maximal effect; on activation: on the % scale 0 is the no-effect control and ±100 the full control effect
In short: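 PXR-Luc HepG2 reporter cells (CYP3A4-driven luciferase) in 5% charcoal-stripped FBS medium, plated 5 h before compound addition, then treated 24 h at 37C. Luciferase read by ONE-Glo luminescence after 30 min at room temperature.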

[19] = qHTS assay to identify small molecule agonists of the TGF-beta/Smad signaling pathway (AID 1346859; active means well fitted activation curve with a large enough effect in the signal ratio in the repeat runs, not every such curve was filed as active; the % refers to the signal ratio; further: series mostly up to about 77 µM; on the % scale 0 is the no-effect control and ±100 the full control effect)
In short: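 Dual-wavelength fluorescence (460/530 nm emission) quantified beta-lactamase expression under the Smad binding element in HEK 293T cells following 5 hr compound treatment at 37 C.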

Sequence of Cytochrome P450 2D6 (Homo sapiens) (P10635 whole entry, looked up): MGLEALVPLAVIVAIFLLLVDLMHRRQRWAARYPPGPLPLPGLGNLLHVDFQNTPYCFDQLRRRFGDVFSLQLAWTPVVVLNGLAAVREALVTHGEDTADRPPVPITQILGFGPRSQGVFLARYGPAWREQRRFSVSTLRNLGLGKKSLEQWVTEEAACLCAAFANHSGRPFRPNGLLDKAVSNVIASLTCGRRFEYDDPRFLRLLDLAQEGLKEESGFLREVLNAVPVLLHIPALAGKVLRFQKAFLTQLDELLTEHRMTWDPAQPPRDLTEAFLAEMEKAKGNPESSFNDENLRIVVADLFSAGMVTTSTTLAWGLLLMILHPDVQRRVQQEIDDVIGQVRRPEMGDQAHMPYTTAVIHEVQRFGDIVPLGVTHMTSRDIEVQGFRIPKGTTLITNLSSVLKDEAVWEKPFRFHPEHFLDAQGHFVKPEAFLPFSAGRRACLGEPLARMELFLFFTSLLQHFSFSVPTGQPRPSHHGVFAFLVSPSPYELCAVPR
Sequence of Progesterone receptor (Homo sapiens) (P06401 whole entry, looked up): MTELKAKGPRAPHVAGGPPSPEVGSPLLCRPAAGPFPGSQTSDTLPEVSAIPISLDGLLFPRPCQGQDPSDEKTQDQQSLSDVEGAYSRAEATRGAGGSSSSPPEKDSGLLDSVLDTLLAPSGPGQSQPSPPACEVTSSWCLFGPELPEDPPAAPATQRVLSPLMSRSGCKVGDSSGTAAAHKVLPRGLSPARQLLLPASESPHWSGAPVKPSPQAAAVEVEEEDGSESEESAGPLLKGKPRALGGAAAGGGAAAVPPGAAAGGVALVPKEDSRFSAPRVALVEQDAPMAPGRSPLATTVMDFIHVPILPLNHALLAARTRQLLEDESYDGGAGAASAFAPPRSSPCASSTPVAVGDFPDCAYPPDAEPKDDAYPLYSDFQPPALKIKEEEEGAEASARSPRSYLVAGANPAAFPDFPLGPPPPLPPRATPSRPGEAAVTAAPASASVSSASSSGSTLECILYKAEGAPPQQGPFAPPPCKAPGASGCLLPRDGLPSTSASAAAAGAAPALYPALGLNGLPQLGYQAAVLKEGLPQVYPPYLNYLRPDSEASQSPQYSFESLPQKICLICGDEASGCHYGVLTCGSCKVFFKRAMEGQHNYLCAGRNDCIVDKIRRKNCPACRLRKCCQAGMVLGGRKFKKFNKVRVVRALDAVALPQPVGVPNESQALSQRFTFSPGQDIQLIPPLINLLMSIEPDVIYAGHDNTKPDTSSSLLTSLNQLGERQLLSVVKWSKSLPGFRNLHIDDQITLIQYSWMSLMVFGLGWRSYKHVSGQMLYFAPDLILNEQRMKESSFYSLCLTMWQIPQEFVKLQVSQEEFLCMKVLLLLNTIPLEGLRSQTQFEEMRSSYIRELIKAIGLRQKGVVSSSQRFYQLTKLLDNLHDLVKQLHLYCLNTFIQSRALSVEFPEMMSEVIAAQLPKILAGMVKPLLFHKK
Sequence of Nuclear receptor subfamily 1 group I member 2 (Homo sapiens) (O75469 whole entry, looked up): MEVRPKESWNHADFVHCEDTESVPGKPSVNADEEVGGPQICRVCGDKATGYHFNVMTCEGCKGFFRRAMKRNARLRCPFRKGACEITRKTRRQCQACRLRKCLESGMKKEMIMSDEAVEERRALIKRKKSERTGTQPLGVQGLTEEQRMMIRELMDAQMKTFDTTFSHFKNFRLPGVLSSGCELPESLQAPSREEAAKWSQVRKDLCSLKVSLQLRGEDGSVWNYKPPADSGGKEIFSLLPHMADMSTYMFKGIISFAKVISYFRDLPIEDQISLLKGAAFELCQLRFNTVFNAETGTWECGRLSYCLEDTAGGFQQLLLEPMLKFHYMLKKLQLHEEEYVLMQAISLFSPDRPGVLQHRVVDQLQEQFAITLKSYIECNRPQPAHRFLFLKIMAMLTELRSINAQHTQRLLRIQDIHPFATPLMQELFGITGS
Sequence of Cytochrome P450 2C19 (Homo sapiens) (P33261 whole entry, looked up): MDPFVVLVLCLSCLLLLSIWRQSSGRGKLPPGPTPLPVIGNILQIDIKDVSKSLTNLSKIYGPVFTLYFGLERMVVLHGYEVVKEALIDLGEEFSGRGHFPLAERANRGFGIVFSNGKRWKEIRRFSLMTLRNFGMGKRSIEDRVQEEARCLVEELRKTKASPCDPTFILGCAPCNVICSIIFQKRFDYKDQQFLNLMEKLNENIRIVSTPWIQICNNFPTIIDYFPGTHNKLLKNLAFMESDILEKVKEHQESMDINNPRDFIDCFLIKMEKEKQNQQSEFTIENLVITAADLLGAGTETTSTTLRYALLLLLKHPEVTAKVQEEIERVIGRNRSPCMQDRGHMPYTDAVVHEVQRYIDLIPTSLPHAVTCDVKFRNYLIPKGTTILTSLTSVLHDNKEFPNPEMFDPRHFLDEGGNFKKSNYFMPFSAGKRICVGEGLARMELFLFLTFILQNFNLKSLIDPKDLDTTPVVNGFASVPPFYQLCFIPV
Sequence of Thyrotropin-releasing hormone receptor (Homo sapiens) (P34981 whole entry, looked up): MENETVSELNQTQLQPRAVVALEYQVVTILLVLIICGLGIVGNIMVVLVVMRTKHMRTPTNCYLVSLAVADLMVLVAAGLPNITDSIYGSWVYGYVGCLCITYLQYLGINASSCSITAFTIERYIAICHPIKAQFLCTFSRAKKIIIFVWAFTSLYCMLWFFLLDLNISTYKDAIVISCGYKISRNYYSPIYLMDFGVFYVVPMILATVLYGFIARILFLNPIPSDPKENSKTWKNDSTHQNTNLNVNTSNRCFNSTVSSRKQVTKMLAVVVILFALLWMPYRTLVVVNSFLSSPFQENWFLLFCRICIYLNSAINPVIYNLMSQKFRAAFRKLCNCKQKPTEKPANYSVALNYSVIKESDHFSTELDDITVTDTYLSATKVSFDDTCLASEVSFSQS
Sequence of Nuclear receptor subfamily 1 group I member 2 (Rattus norvegicus) (Q9R1A7 whole entry, looked up): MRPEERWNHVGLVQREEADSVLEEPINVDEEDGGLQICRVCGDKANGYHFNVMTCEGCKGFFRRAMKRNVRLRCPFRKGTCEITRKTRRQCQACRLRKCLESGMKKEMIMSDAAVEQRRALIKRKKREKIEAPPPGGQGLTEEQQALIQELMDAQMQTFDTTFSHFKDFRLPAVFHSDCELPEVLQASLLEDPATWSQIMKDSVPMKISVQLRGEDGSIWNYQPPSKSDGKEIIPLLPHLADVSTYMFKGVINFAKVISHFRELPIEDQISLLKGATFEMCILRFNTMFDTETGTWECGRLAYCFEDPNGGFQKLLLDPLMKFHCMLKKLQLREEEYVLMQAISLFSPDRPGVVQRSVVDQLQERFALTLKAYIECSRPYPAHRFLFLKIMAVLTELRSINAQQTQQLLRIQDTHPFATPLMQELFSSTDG

Cc1cc(O)c2ccccc2c1O
inactive: Potency [3] | Potency [4] | Potency [6] | Potency [8] | max activation [10] 10% | Potency [12]
active: Potency [1] 23.7 µM | Potency [2] 23.9 µM | Potency [5] 16.8 µM | Potency [7] 10.6 µM | Potency [9] 33.5 µM | Potency [11] 1.58 µM | Potency [13] 17.4 µM | Potency [14] 11 µM

CCCCCCCCNC(C)C(O)c1ccc(SC(C)C)cc1 (stereo not drawn)
inactive: Potency [3] | Potency [4] | Potency [18]
active: Potency [15] 29.8 µM | Potency [16] 29.8 µM | Potency [17] 21.3 µM | Potency [2] 23.9 µM | Potency [5] 13.3 µM | Potency [6] 21.1 µM | Potency [7] 16.8 µM | Potency [9] 29.8 µM | Potency [13] 1.95 µM | Potency [14] 19.5 µM

CC(C)(C)c1ccc(C(=O)O)cc1
inactive: Potency [15] | Potency [16] | Potency [17] | Potency [2] | Potency [19] | Potency [5] | Potency [6] | Potency [7] | Potency [8] | Potency [9] | Potency [13] | Potency [14]

CN(C)C(=O)C1(N2CCCCC2)CCN(CC[C@@]2(c3ccc(Cl)c(Cl)c3)CN(C(=O)c3ccccc3)CCO2)CC1
active: Potency [1] 50.9 µM | Potency [16] 20.3 µM | Potency [5] 25.5 µM | Potency [6] 45.4 µM | Potency [8] 57.1 µM | Potency [9] 50.9 µM | Potency [18] 20.3 µM | Potency [13] 6.63 µM | Potency [14] 1.67 µM
inactive: Potency [19]

CN(C/C=C/C#CC(C)(C)C)Cc1cccc2ccccc12
inactive: Potency [17] | Potency [2] | Potency [19] | Potency [3] | Potency [4] | Potency [5] | Potency [6] | Potency [7] | Potency [8] | Potency [9] | max activation [10] 0.136%
active: Potency [15] 26.6 µM | Potency [16] 13.3 µM | Potency [13] 0.275 µM | Potency [14] 17.4 µM

COC(=O)C1=C(C)NC(C)=C(C(=O)OCC(C)C)C1c1ccccc1[N+](=O)[O-] (stereo not drawn)
active: Potency [1] 10.6 µM | Potency [9] 54.5 µM
inactive: Potency [17] | Potency [2] | Potency [19] | Potency [3] | Potency [4] | Potency [6] | Potency [8]

OCCCCCCCCCCCCBr
inactive: Potency [15] | Potency [16] | Potency [17] | Potency [2] | Potency [19] | Potency [6] | Potency [8] | Potency [9] | Potency [18] | Potency [13] | Potency [14]

C/C(=C(/OCCOc1ccc(Cl)cc1)c1ccc(Cl)cc1Cl)n1ccnc1
active: Potency [1] 8.41 µM | Potency [16] 16.8 µM | Potency [18] 10.6 µM | Potency [13] 1.55 µM | Potency [14] 0.776 µM
inactive: Potency [17] | Potency [2] | Potency [19] | Potency [6] | Potency [8] | Potency [9]

CCCCCCCCCCCCCCCCCC[N+](C)(C)C
inactive: Potency [19] | Potency [6] | Potency [8] | Potency [18]
active: Potency [15] 48.7 µM | Potency [16] 54.6 µM | Potency [17] 43.8 µM | Potency [2] 43.8 µM | Potency [3] 30.3 µM | Potency [4] 34.8 µM | Potency [5] 54.6 µM | Potency [7] 27.4 µM | Potency [13] 0.635 µM | Potency [14] 89.6 µM

CNCc1cc(F)ccc1Oc1ccc(Cl)c(Cl)c1
inactive: Potency [15] | Potency [17] | Potency [2] | Potency [19] | Potency [8] | Potency [18]
active: Potency [1] 61.1 µM | Potency [4] 34.7 µM | Potency [7] 61.1 µM | Potency [13] 1.78 µM | Potency [14] 2.52 µM

CC1=C(/C=C/C(C)=C/C=C/C(C)=C/C=O)C(C)(C)CCC1
active: Potency [1] 54.2 µM | Potency [16] 60.8 µM | Potency [5] 60.8 µM | Potency [9] 60.8 µM | Potency [18] 15.3 µM | Potency [13] 63 µM | Potency [14] 39.7 µM
inactive: Potency [19] | Potency [3] | Potency [4]

On1ccccc1=S
inactive: Potency [17] | Potency [2] | Potency [19] | Potency [3] | Potency [4] | Potency [8]
active: Potency [1] 0.539 µM | Potency [15] 0.605 µM | Potency [6] 1.71 µM | Potency [7] 0.428 µM | Potency [9] 15.2 µM

NC(=O)C1(N2CCCCC2)CCN(CCCN2c3ccccc3CCc3ccc(Cl)cc32)CC1
active: Potency [1] 23.7 µM | Potency [5] 13.3 µM | Potency [6] 33.5 µM | Potency [7] 26.6 µM | Potency [13] 7.76 µM
inactive: Potency [3] | Potency [4]

O=C1CCCc2c1cc1ccc3cccc4ccc2c1c34
inactive: Potency [15] | Potency [17] | Potency [2] | Potency [3] | Potency [4] | Potency [5] | Potency [6] | Potency [7] | Potency [8] | Potency [9] | Potency [13]
active: Potency [1] 3.48 µM | Potency [14] 18.1 µM

CCCC(c1cc(C(C)(C)C)c(O)cc1C)c1cc(C(C)(C)C)c(O)cc1C
active: Potency [15] 22 µM | Potency [17] 24.8 µM | Potency [2] 24.8 µM | Potency [5] 17.4 µM | Potency [6] 24.6 µM | Potency [7] 13.9 µM | Potency [9] 22 µM | Potency [18] 1.96 µM | Potency [13] 28.6 µM | Potency [14] 9.05 µM
inactive: Potency [3] | Potency [8]
